PrP 5UTR inh: inhibition of PrP 5' UTR reporter expression; AID 488862, 2010; cell-based PrP 5' UTR mRNA reporter, plate reader; 0.35% of 340,000 active; inhibition, % (test concentration not listed); in the data active means inhibition above about 52%; further: 0 = median of the neutral control wells
PrPC surface inh: inhibitors of human cell surface prion protein PrPC, primary screen, cell-based, TR-FRET. Major prion protein (Homo sapiens), P04156. TR-FRET read-out. inhibition, % at 13.8 µM. 0.43% of 370,000 active. AID 720596, 2013; in the data active means inhibition above about 24%; further: 0% = median of the test wells and 100% = reference compound wells
CCHFV vOTU inh: CCHFV vOTU protease inhibitors, primary screen, biochemical, Pep-AMC substrate, fluorescence | Crimean-Congo hemorrhagic fever virus L polyprotein viral ovarian tumor (vOTU) protease … | inhibition, % at 11.5 µM | 0.55% of 370,000 active; in the data active means inhibition above about 30%; further: 0% = vehicle wells with enzyme and 100% = no enzyme wells
ugtP null kill: growth inhibition of ugtP-null S. aureus, primary screen, RN4220 ugtP deletion, OD600. 16 h. growth inhibition, % (test concentration not listed). 0.54% of 330,000 active; in the data active means growth inhibition above about 68%;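 further: plate controls were untreated wells for no effect and antibiotic for full effect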
PfHsp40 rescue: rescue of yeast from PfHsp40 toxicity, primary screen, S. cerevisiae, ATP luminescence; growth rescue, % at 12.5 µM; AID 504582, 2011; S. cerevisiae expressing PfHsp40, growth rescue; 0.68% of 340,000 active; in the data active means growth rescue above about 28%, passing the limit was not always enough;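 further: yeast W303a lacking pdr1 and pdr3 grown in galactose medium; growth measured after three days at 30 °C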
Sa RN4220 lethal: growth inhibition of S. aureus RN4220, primary screen, OD600; AID 1259311, 2017; 16 h; 0.33% of 330,000 active; inhibition, % (test concentration not listed); in the data active means inhibition above about 85%;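 further: plate controls were untreated cells for no effect and reference antibiotic for full effect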
* marks the source's active call; other numbers are inactive results. This is a sample that favours compounds with a hit; in the whole collection about 2.1% have one here.

How did CC1CC[C@]2(C(=O)O)CC[C@]3(C)C(=CCC4[C@@]5(C)CCC(O)[C@@](C)(C(=O)O)C5CC[C@]43C)C2[C@]1(C)O (stereo partly specified) do in these assays?
ugtP null kill: -5; Sa RN4220 lethal: 23

Results for CCCC(=O)NC(=S)Nc1ccc(N2CCN(C(=O)c3cccs3)CC2)cc1 ?
PrP 5UTR inh: -7; PrPC surface inh: 22; CCHFV vOTU inh: 1; ugtP null kill: active; PfHsp40 rescue: 1; Sa RN4220 lethal: 97

How did Cc1ccc(-n2c(C)nc3ccccc3c2=O)cc1C do in these assays?
PrP 5UTR inh: 2; PrPC surface inh: -4; CCHFV vOTU inh: 0; ugtP null kill: 2; PfHsp40 rescue: 0; Sa RN4220 lethal: 4

How did C#CCNC(=O)C(Cc1ccc(C(=O)c2ccccc2)cc1)NC(=O)OC(C)(C)C (stereo unspecified) do in these assays?
ugtP null kill: -1; Sa RN4220 lethal: 7

What do the screens show for `Cc1cccc(Nc2nc(-c3ccc(O)cc3O)cs2)n1`?
PrP 5UTR inh: -56; PrPC surface inh: 8; CCHFV vOTU inh: -4; ugtP null kill: -16; PfHsp40 rescue: 121*; Sa RN4220 lethal: -8

How did CN(C)c1nc(SCc2ccccc2Cl)nc2c1CCCC2 do in these assays?
PrP 5UTR inh: 3; ugtP null kill: 26; PfHsp40 rescue: 155*; Sa RN4220 lethal: -10

What do the screens show for `CC1(C)Cc2ccccc2-c2nnc(SCC(=O)Nc3nc4ccccc4s3)n21`?
PrP 5UTR inh: -22; PrPC surface inh: 4; CCHFV vOTU inh: 6; ugtP null kill: 98*; PfHsp40 rescue: 0; Sa RN4220 lethal: 88*

Results for CC1=C(C)/C(=N\OS(=O)(=O)c2ccccc2)C=CC1=O ?
PrP 5UTR inh: -16; PfHsp40 rescue: 637*

Results for CC(=O)OCC1=C(C(=O)O)N2C(=O)C(NC(=O)c3ccc(F)cc3)C2SC1 (stereo unspecified) ?
PrP 5UTR inh: -3; PrPC surface inh: 2; CCHFV vOTU inh: 4; ugtP null kill: 100*; PfHsp40 rescue: 0; Sa RN4220 lethal: 100*

How did CCOC(=O)c1c(NC(=O)CSc2nnc(Cc3ccccc3)o2)sc(C)c1C do in these assays?
PrP 5UTR inh: -11; PrPC surface inh: 5; CCHFV vOTU inh: 15; ugtP null kill: 98*; PfHsp40 rescue: 3; Sa RN4220 lethal: 19

Results for C[C@H]1COc2c(N3CCN(C)CC3)c(F)cc3c(=O)c(C(=O)O)cn1c23 ?
PrP 5UTR inh: 3; PrPC surface inh: 1; CCHFV vOTU inh: -100; PfHsp40 rescue: 0

What do the screens show for `CCN1CC2C3C(=O)N(Cc4ccccc4)C(=O)C3[C@](CC)(C1=O)N2C(=O)c1ccc(F)cc1` (stereo partly specified)?
ugtP null kill: 2; Sa RN4220 lethal: 7

What do the screens show for `CC(OC(=O)c1cc(O)c2ccccc2c1O)C(=O)Nc1ccc(C(N)=O)cc1` (stereo unspecified)?
PrP 5UTR inh: -12; PrPC surface inh: -13; CCHFV vOTU inh: 86*; ugtP null kill: 5; PfHsp40 rescue: 0; Sa RN4220 lethal: 0

How did CC(=NNC(=O)c1cc(C)nc2ccc(C)cc12)c1ccncc1 do in these assays?
ugtP null kill: 9; Sa RN4220 lethal: 0

How did COC(=O)[C@]12C[C@H](CC(=O)NCc3ccc(C)o3)C(=O)N(Cc3ccco3)C1=C[C@H](C(C)C)O[C@@H]2C1CC1 do in these assays?
PrPC surface inh: 19; CCHFV vOTU inh: 3

What do the screens show for `CCOC(=O)CC(=O)CSc1nc2c(c(C)c1C#N)CCC2`?
PrP 5UTR inh: -3; PrPC surface inh: 1; CCHFV vOTU inh: -2; ugtP null kill: 5; PfHsp40 rescue: 31*; Sa RN4220 lethal: -4

What do the screens show for `CCOc1ccc(C(=O)CC(Sc2ccc(C)cc2)C(=O)O)cc1` (stereo unspecified)?
PrP 5UTR inh: -1; PrPC surface inh: 3; CCHFV vOTU inh: -8; ugtP null kill: 5; PfHsp40 rescue: 0; Sa RN4220 lethal: 3

Results for COc1cccc(-c2sc3ccc(OC)cc3c2-c2ccc(OCCN3CCCC3)cc2)c1 ?
PrP 5UTR inh: -23; ugtP null kill: 90*; PfHsp40 rescue: 40*; Sa RN4220 lethal: 95*

Results for CCc1cccc(N=c2c([N+](=O)[O-])nn(-c3ccc(Cl)cc3)n2O)c1 ?
PrP 5UTR inh: 4; PrPC surface inh: -9; CCHFV vOTU inh: 8; ugtP null kill: 92*; PfHsp40 rescue: 3; Sa RN4220 lethal: 95*

Results for O=C(NN=Cc1ccc([N+](=O)[O-])o1)c1ccccc1-n1cccc1 ?
ugtP null kill: 30; Sa RN4220 lethal: 33

What do the screens show for `CCc1ccc(S(=O)(=O)/N=C2/C=C(Sc3ncn[nH]3)C(=O)c3ccccc32)cc1`?
PrP 5UTR inh: -18; PfHsp40 rescue: 179*

What do the screens show for `CC[C@@]12C(=O)N(c3cccc(F)c3)C(=O)N1C(c1ccc(Cl)cc1)C1C(=O)N(C3CCCCC3)C(=O)C12` (stereo partly specified)?
ugtP null kill: -1; Sa RN4220 lethal: 0

How did O=C(NN=Cc1cc(Br)cs1)C(O)c1ccccc1 (stereo unspecified) do in these assays?
ugtP null kill: 5; Sa RN4220 lethal: 2

What do the screens show for `CC(C)(C)NC(=O)C=Cc1ccc(C(F)(F)F)cc1`?
ugtP null kill: 0; Sa RN4220 lethal: 5

What do the screens show for `Cc1cccc(C(=O)NNC(=O)C23CC4CC(CC(C4)C2)C3)c1O`?
PrP 5UTR inh: -9; PrPC surface inh: 6; CCHFV vOTU inh: -4; ugtP null kill: 5; PfHsp40 rescue: 0; Sa RN4220 lethal: 5

What do the screens show for `COc1ccc(Cc2nnc(SCC(=O)Nc3ccc(C)cc3)n(N)c2=O)cc1`?
PrP 5UTR inh: -25; PrPC surface inh: 6; CCHFV vOTU inh: 30*; ugtP null kill: -1; PfHsp40 rescue: 0; Sa RN4220 lethal: -3

How did Cc1ccc(CN=c2c([N+](=O)[O-])nn(-c3ccc(Cl)cc3)n2O)cc1 do in these assays?
PrPC surface inh: -27; CCHFV vOTU inh: -1; ugtP null kill: -2; PfHsp40 rescue: 52*; Sa RN4220 lethal: -4

Results for CCc1ccccc1NC(=O)NC(C(=O)O)C(C)C (stereo unspecified) ?
ugtP null kill: 7; Sa RN4220 lethal: 5

Results for Cc1cc([N+](=O)[O-])ccc1NC(=O)C=Cc1cccs1 ?
ugtP null kill: -3; Sa RN4220 lethal: 6

What do the screens show for `CCOC(=O)C1Oc2ccccc2C(c2ccc(OC)cc2)=C1C(=O)OC` (stereo unspecified)?
PrP 5UTR inh: 7; PrPC surface inh: 9; CCHFV vOTU inh: 12; ugtP null kill: 34; PfHsp40 rescue: 1; Sa RN4220 lethal: 4

Results for O=c1[nH]c(=O)n(Cc2ccco2)c2c1C(C(F)(F)F)(C(F)(F)F)N=C(CCC1CCCCC1)N2 ?
PrP 5UTR inh: -10; PrPC surface inh: 15; CCHFV vOTU inh: 6; ugtP null kill: -8; PfHsp40 rescue: 3; Sa RN4220 lethal: -2

Results for COC(=O)c1sc2ccccc2c1NC(=O)c1ccc(S(=O)(=O)N2CC(C)CC(C)C2)cc1 (stereo unspecified) ?
PrP 5UTR inh: -4; PrPC surface inh: 0; CCHFV vOTU inh: -5; ugtP null kill: -1; PfHsp40 rescue: -1; Sa RN4220 lethal: 10
